Tg IFNy HTS – T. gondii growth inhibition with IFN-gamma, primary screen, cell-based. Toxoplasma gondii growth in IFN-gamma-treated host cells; hits give low values. hit rate 3.8% among 69,000. activity change, negative = inhibition, % (no concentration beside the values); in the data active = activity change below about -70%, passing the limit was not always enough;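 also: host cells are HeLa cells infected with Toxoplasma gondii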
* hit, by the source's call. The entries come from a sample that favours hits as a whole.

SMILES	Tg IFNy HTS
COc1cccc(OC)c1-c1ccc(C(=O)NC2CCCCC2)o1	-3.5
Cc1ccc(NC(=O)COC(=O)c2ccco2)c(C)c1	-17.4
O=C(C1CCCO1)N1CCC2(CC1)NCCc1[nH]cnc12 (stereo not given)	-3.1
CC(C)(C(=O)N1CCC2(CCNC(=O)CC2)CC1)c1ccccc1	-4.5
Cc1ccccc1-c1nc(CN(C)S(=O)(=O)c2ccc(Cl)cc2)c(C)o1	15.9
C[C@@H]1CN([C@@H](C)CO)C(=O)c2c(c3ccccc3n2C)-c2ccccc2CO[C@H]1CN(C)Cc1cccc(C(F)(F)F)c1	-66.0
CCn1c(-c2cc(NC(=O)c3cccnc3)n[nH]2)cc2cc(OC)ccc21	69.3
CO[C@@H]1CCN(c2ncccn2)C[C@@H]1Cc1cccc(C)c1	-22.6
Cc1ccc(NC(=O)c2c(O)c3cccnc3n(-c3cccc(F)c3)c2=O)cc1	53.9
O=C(NCCC1=CCCCC1)c1nc(Nc2ccccc2)c2ccccc2n1	-76.4*
CC(C)c1ccc2c(c1)CCC1[C@](C)(CN)CCC[C@]21C (stereo not given in full)	-8.8
COc1ccc(CNC(=O)c2nc(Nc3ccc(F)cc3)c3ccccc3n2)c(OC)c1	39.7
COC(=O)c1[nH]ncc1CN(C)Cc1cnn(-c2ccc(F)cc2)c1	-14.7
NNC(=S)Nc1cc(C(F)(F)F)ccc1Cl	27.8
CSc1ccc(C2c3[nH]c4ccccc4c3CCN2C(=O)c2ccc(N(C)C)cc2)cc1 (stereo not given)	-52.5
Cc1ccc2[nH]cc(CCNC(=O)c3cc(-c4ccccn4)nc4ccccc34)c2c1	60.7
C[C@H]1CN([C@@H](C)CO)C(=O)CCCn2nncc2CO[C@@H]1CN(C)C(=O)c1ccc(N2CCN(C)CC2)cc1	177.4
CCc1cccc(NC(=O)Cn2ncc3c(N4CCN(c5ccccc5)CC4)ncnc32)c1	-82.4*
CCc1ccc(CNC(=O)c2c(O)c3cccnc3n(-c3cccc(F)c3)c2=O)cc1	39.3
COc1ccc(-c2nc3c(s2)CN(C(=O)Nc2ccc(C)c(C)c2)CC3)cc1OC	-82.8*
CN[C@@H]1C[C@H]2O[C@@](C)([C@@H]1OC)n1c3ccccc3c3c4c(c5c6ccccc6n2c5c31)C(=O)N[C@H]4O	-80.4*
O=C(O)CCn1nnnc1-c1cccs1	-36.5
Cc1cnn(Cc2nc(-c3ccc(NC(=O)c4cc(F)cc(F)c4)cc3)oc2C)c1	87.3
O=C(N(Cc1nc2ccccc2c(=O)[nH]1)Cc1cccs1)C12CC3CC(CC(C3)C1)C2	-40.6
Cc1c(Nc2nc3nonc3nc2Nc2cccc(Cl)c2)c(=O)n(-c2ccccc2)n1C	-24.2
SMILES	Tg IFNy HTS
N#Cc1cnc(C2COc3ccccc3O2)nc1N (stereo not given)	346.7
O=C(O)C1(c2ccc(Br)cc2)CCCC1	4.2
CCN1CCOCC2(CCCN(C(=O)c3ccc4ccccc4n3)C2)C1 (stereo not given)	1.9
CCN(CC)c1ccc(C(=C2C=CC(=[N+](CC)CC)C=C2)c2ccccc2)cc1	-74.1*
CCC1=C[C@@H]2CN(C1)Cc1c([nH]c3ccccc13)[C@@](C(=O)OC)(c1cc3c(cc1OC)N(C)[C@H]1[C@@](O)(C(=O)OC)[C@H](OC(C)=O)[C@]4(CC)C=CCN5CC[C@]31[C@@H]54)C2	-73.6*
COc1ccc2c(c1)c(CC(=O)N1CCOCC1)c(C)n2C(=O)c1ccc(Cl)cc1	-1.3
Cc1ccc2[nH]c3c(c2c1)CN(C(=O)C1CCCN(CC(N)=O)C1)CC3 (stereo not given)	3.7
COc1ccc2c3c([nH]c2c1)[C@@H](CO)N(C(=O)NC1CCCC1)CC31CCN(S(C)(=O)=O)CC1	-33.5
CCNC(=O)[C@@H]1C[C@@H](N)CN1C(=O)c1cccc(-c2cccc(OC)c2)c1	-5.9
CCc1ncc2c(n1)CN(C(=O)c1cnnn1-c1ccccc1)C2	13.7
O=C(Nc1ccc(OCc2ccccc2F)cc1)c1ccc(-n2cnnc2)cc1	34.2
CCOc1ccc(-c2nc3c(s2)CN(C(=O)Nc2cc(C)ccc2OC)CC3)cc1	-104.5*
Cc1c[nH]c(CN2CCCC(CCc3ccccc3F)C2)c(C)c1=O (stereo not given)	-89.2*
O=c1[nH]cnc2c1ncn2[C@@H]1O[C@H](CO)[C@@H](O)[C@H]1O	9.0
Cc1ccc(Nc2nc(C(=O)NCc3cccnc3)nc3ccccc23)cc1	-81.7*
CN1CCC(C)(CNC(=O)CSc2nc3ccccc3c(=O)[nH]2)C1 (stereo not given)	3.5
Cc1ccc(NC(=O)NCC(c2cccnc2)c2c[nH]c3ccccc23)c(C)c1 (stereo not given)	273.5
Cc1ccccc1CC(=O)Nc1ccc(-c2nc(Cn3cccn3)c(C)o2)cc1	31.8
